# According to PubChem BioAssay AID686970 (National Center for Advancing Translational Sciences (NCATS), 2013):
# Screen size: about 360,000 compounds; about 6,000 (1.7%) were called active. Another 8% or so got no clear call; they are omitted. Calls follow the shape of the dose curve; as a rule, active = well fitted cell-killing curve with a large enough effect; inconclusive = small, poorly fitted or top-dose-only effect, or effect the other way; inactive = flat fitted curve, though single readings scatter. What follows is part of a selection rich in actives, with near analogues and random picks from the rest. Where a call stands in place of a potency, no number is given.
# Assay: qHTS for induction of synthetic lethality in tumor cells producing 2HG: qHTS for the HT-1080-NT fibrosarcoma cell line; also: nearly all actives have a fitted effect of over 55% in size
# Conditions: HT-1080-NT fibrosarcoma viability, CellTiter-Glo ATP luminescence, 48 h; series mostly up to 46.1 µM
# Description: Unbiased genomic sequencing for 22 glioma genomes found recurrent mutation of IDH1 on chromosome 2q33, a gene encoding the cytosolic isoform of IDH1 associated with the tricarboxylic acid cycle (TCA) that catalyzes the oxidative decarboxylation of isocitrate, yielding alpha-ketoglutarate and CO2 via NADP+ to NADPH conversion. Subsequent studies confirmed the recurrent IDH mutations in up to 70% of secondary gliomas and in 10% of AML cases. In addition, the somatic mutation of cancer-associated IDH1 is a point mutation resulting in various amino-acid substituents at Arginine132 (IDH1 R132), a key residue found in the enzyme's active site that when mutated, results in the loss-of-function in metabolizing isocitrate but confers a gain-of-function to produce the oncometabolite 2-hydroxyglutarate (2HG). This in effect defines IDH1 as an oncogene and provides an extraordinary opportunity to discover chemical probes against mutant IDH1 that may translate into much needed new therapies for glioma and AML patients.
# This assay aims to perform a synthetic lethal screen for chemical probes specific for 2HG-producing tumor cells using matched paired cell lines (1) HT-1080-NT fibrosarcoma cell line that overproduces 2HG and (2) HT-1080-IDH1KD cell line which has IDH1 expression knocked-down. Desirable compounds are toxic to the NT fibrosarcoma cells but not to the IDH1KD cell line. The data in this AID corresponds to the results of the qHTS against the HT-1080-NT fibrosarcoma cell line.
# [1] Dang L, Jin S, Su SM. IDH mutations in glioma and acute myeloid leukemia. Trends of Mol Med. 2010; 16(9): 387-97.
# [2] Dang L et al. Cancer-associated IDH1 mutations produce 2-hydroxyglutarate. Nature. 2010; 465(7300):966.
# NIH Molecular Libraries Probe Production Centers Network [MLPCN]
# NIH Chemical Genomics Center [NCGC]
# Assay Submitter (PI): Lenny Dang Ph.D., Agios Pharmaceuticals
# Suspensions of trypsinized HT-1080-NT cells were dispensed into white, tissue culture-treated, solid 1536-well plates at 5uL/well (750 cells/well final concentration) in RPMI medium supplemented with 5% FBS. Plates were incubated at 37 degrees C for 2 hours, after which 23 nL of compounds or DMSO were delivered to each well using a pin tool. Plates were then incubated at 37 degrees C for an additional 48 hours. CellTiter-Glo viability reagent (Promega) was dispensed into wells (2.5uL/well) and incubated at room temperature for 10 minutes. The plates were measured on a PerkinElmer ViewLux plate reader for luminescent signal (clear filter, 1 sec exp). DMSO-treated control wells and media-only (no cells) control wells were used to normalize %Activity of identified toxic compounds; DMSO-treated wells corresponded to 0%Activity (100% viability), while media-only controls were used to normalize 100%Activity (0% viability).
# Concentration-response curves were fitted to the signals arising from the resulting luminescence. The concentration-effect curves were then classified based on curve quality (r2), response magnitude and degree of measured activity, and compounds were subsequently categorized based on their curve class.
# Potency is read from the fitted curve at half-maximal effect.
row,Compound,Potency
1,CS(=O)(=O)N1CCCCC1c1cc(C(=O)NCc2ccccc2)no1 (stereo not given),inactive
2,O=C(COc1ccc(S(=O)(=O)Nc2cccc(C(F)(F)F)c2)cc1)N1CCOCC1,inactive
3,O=C(Nc1ccc(N2C(=O)c3cccc4cccc(c34)C2=O)cc1)c1ccc(N2CCCCC2)c([N+](=O)[O-])c1,inactive
4,CN(C)CCNC(=O)/C(=C/c1cccc([N+](=O)[O-])c1)NC(=O)c1ccccc1,inactive
5,Clc1cccc(N=C2NN=C(c3ccc4c(c3)OCCO4)CS2)c1,10 µM (active)
6,O=C(NN=Cc1ccc2c(c1)CCC2)c1ccccc1O,inactive
7,CCCCc1nnc(NC(=O)CS(=O)(=O)Cc2ccccc2)s1,inactive
8,O=C(c1ccc2c(=O)n(Cc3ccco3)c(=S)[nH]c2c1)N1CCCC1,inactive
9,Oc1ccc(-c2onc3ccc(Cl)cc23)cc1,inactive
10,CCc1nc2c(OCc3ccc(F)c(F)c3)cccn2c1N(C)C(=O)c1ccco1,inactive
11,C#CCNC(=O)C[C@@H]1C[C@@]2(C(=O)OCC)CCCC=C2N(Cc2ccco2)C1=O,inactive
12,OC(c1ccccc1)c1nc(/C=C/c2ccc(C(F)(F)F)cc2)cs1 (stereo not given),inactive
13,Clc1ccc(-c2cc(C3CCNCC3)[nH]n2)c(Cl)c1,23.1 µM (active)
14,O=C(CSc1ccccc1)Nc1nnc(/C=C/c2ccccc2)s1,23.1 µM (active)
15,CCc1nc2c(OCC(=O)C(C)(C)C)cccn2c1N(C)C(=O)c1ccccc1F,inactive
16,CC(C)(O)C(=O)NN(C(=O)c1ccccc1)c1cccc(Br)c1,inactive
17,CC1Cc2[nH][nH]c(=O)c2C(C2CC2)O1 (stereo not given),inactive
18,COc1cccc(C(=O)Nc2nnc(S(=O)(=O)N3CCCCC3)s2)c1,inactive
19,CNc1cc(-c2c(OC)cccc2OC)ncn1,inactive
20,COC(=O)[C@H](CCSC)NC(=O)Nc1ccc(OC)cc1,inactive

row,Compound,Potency
1,O=C(Nc1nnc([C@H]2C[C@H](O)[C@@H](CO)O2)s1)c1cccc(Cl)c1,inactive
2,CCc1ccc(C(CNc2nc(C(F)(F)F)nc3ccccc23)N(C)C)cc1 (stereo not given),23.1 µM (active)
3,CC(=O)Nc1ccc2nc(NC(=O)CS(=O)(=O)c3ccc(F)cc3)sc2c1,inactive
4,CN1C[C@@H](CO)O[C@@H](n2cnc3c(N4CCN(CCO)CC4)ncnc32)C1,inactive
5,CCOC(=O)C1(C)CCCN(C(=O)c2ccc(N(C)C)cc2)C1 (stereo not given),inactive
6,CC1=C/C(=N\OS(=O)(=O)c2ccccc2)C=CC1=O,20 µM (active)
7,Clc1ccc(-c2cccc3nccn23)cc1,inactive
8,CCCCOC(=O)Nc1nccs1,inactive
9,CCc1nnc(NC(=O)c2ccc(S(=O)(=O)NC3CCCCC3)cc2)s1,6.31 µM (active)
10,CCC(C(=O)NCc1ccccc1)n1c(Cc2cc(F)cc(F)c2)nc2ccccc21 (stereo not given),inactive
11,CC(=NNC(=S)N1CCCCCC1)c1ccccn1,inactive
12,NC(=O)CSc1nnc(NC(=O)c2ccc(Br)o2)s1,inactive
13,COc1ccc(COC[C@H](CC(C)C)N2CCN(C(=O)c3cccc(C(F)(F)F)c3)CCC2=O)cc1,inactive
14,COc1cccc(-c2ccc3c(c2)N(Cc2ccccc2OC)C(=O)C(C)S3)c1 (stereo not given),inactive
15,O=C(NC(c1ccc(-c2ccccc2)cc1)c1cnccn1)C1CCN(CCOc2ccc(Cl)cc2Cl)CC1 (stereo not given),20.6 µM (active)
16,O=C(NC1C2CC3CC(C2)CC1C3)c1ccc(N2CCNCC2)c([N+](=O)[O-])c1 (stereo not given),inactive
17,COC(=O)[C@]12CCCCC=C1N(Cc1ccccc1)C(=O)[C@H](CC(=O)NCc1ccc(C)o1)C2,inactive
18,O=C1C(Cl)=C(Oc2ccccc2)C(=O)c2ccccc21,4.11 µM (active)
19,CCOC(=O)[C@]12CCCC=C1N(Cc1ccc3c(c1)OCO3)C(=O)[C@H](CC(=O)N1CCN(C(=O)c3ccco3)CC1)C2,inactive
20,CC(C)C[C@H]1CNC(=S)N1C[C@H]1CCCN1C[C@H](Cc1ccc(O)cc1)N1C[C@H](Cc2ccc(O)cc2)N(CC2CCCCC2)C1=S,20.6 µM (active)

row,Compound,Potency
1,COC(=O)c1ccc(NCc2cc(O)ccc2O)cc1,16.4 µM (active)
2,Cc1cc(NC(=O)/C=C/C(=O)N(c2ccccc2C)C(C(=O)NC2CCCC2)c2ccc(F)cc2)no1 (stereo not given),11.2 µM (active)
3,CC1(C)OC(=O)C2=C(C[C@@H](C3CC3)O[C@H]2c2ccc(Cl)cc2)O1,inactive
4,CC(=O)c1cccc(-c2cnc3c(NC=O)cc(-c4cccc(C(=O)N(C)C)c4)cn23)c1,inactive
5,CCNC(=O)C1(C)CCCN(C(=O)c2ccc3ccccc3n2)C1 (stereo not given),inactive
6,Cc1ccc2nc(N(CCN(C)C)C(=O)C3=COCCO3)sc2c1,inactive
7,CCOC(=O)[C@]12CCC=C1N(Cc1ccco1)C(=O)[C@H](CC(=O)N1CCSCC1)C2,inactive
8,Cc1nc(C(F)(F)F)ccc1C(=O)N1CCC1(C)C(=O)NS(=O)(=O)c1ccccc1Cl (stereo not given),inactive
9,Cc1nc(N=C(N)N)nc2c(C)cccc12,10.3 µM (active)
10,O=C(Nc1ccc(Cl)cc1)c1csc([C@H]2C[C@H](O)[C@@H](CO)O2)n1,inactive
11,CCOC(=O)C(=Cc1ccccc1)C(=O)c1ccccc1,inactive
12,O=C(Nc1cccc(F)c1)NC1CCCCCCC1,inactive
13,CCc1nc2ccc(C(=O)NCCNC(C)=O)cn2c1N(CC)Cc1cccc(Br)c1,inactive
14,O=C(c1ccccc1)N1CCN(c2cc(-c3ccccc3)nc3cc(-c4cccc(Cl)c4)nn23)CC1,inactive
15,CCCNC(=O)C1(C)CCCN(Cc2c(C)nn(-c3ccccc3)c2C)C1 (stereo not given),inactive
16,C=CCn1c2c(c3ccccc31)CCC2,inactive
17,CC(C)CNC(=O)C1(C)CCCN1C(=O)CSc1ccccc1 (stereo not given),inactive
18,CCCOc1ccc(C(=O)CCC(=O)OC(C)C(=O)Nc2ccc(NC(C)=O)cc2)cc1 (stereo not given),inactive
19,CC1(C(=O)Nc2cccc3c2CCCC3)CCN1C(=O)CCc1ccc(Cl)cc1Cl (stereo not given),inactive
20,COc1ccc(Cn2c(=O)[nH]c3cc(C(=O)N4CCN(C(=O)c5ccco5)CC4)ccc3c2=O)cc1,inactive
